{"source": "PubChem BioAssay AID493215", "about": "(National Center for Advancing Translational Sciences (NCATS), 2011)", "note": "Results filed as inconclusive are left out. Where a call stands in place of a potency, no number is given. Activity calls are given as the source filed them. Calls come from the whole dose curve; as a rule, active = well fitted inhibition curve with a large enough effect; inconclusive = small, poorly fitted or top-dose-only effect; inactive = flat fitted curve, though single readings scatter."}
{"biological_target": "Cruzipain (Trypanosoma cruzi) (UniProt P25779)", "sequence (P25779 123-467 limits assumed)": "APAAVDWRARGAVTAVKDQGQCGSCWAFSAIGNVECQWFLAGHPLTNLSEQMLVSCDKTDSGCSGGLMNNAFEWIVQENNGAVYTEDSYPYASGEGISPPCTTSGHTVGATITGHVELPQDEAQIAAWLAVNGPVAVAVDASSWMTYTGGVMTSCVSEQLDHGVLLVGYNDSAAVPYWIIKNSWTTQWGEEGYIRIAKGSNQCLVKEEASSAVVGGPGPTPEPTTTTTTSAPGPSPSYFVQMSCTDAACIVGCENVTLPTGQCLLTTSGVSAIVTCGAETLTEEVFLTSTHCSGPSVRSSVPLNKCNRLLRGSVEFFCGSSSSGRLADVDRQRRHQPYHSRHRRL", "test": "Inhibitors of Cruzain: Benzimidazole Series - Round 1", "conditions": "purified cruzain, Z-FR-AMC fluorogenic cleavage; series mostly up to 57.1 µM", "description": "Cruzain is a cysteine protease from the tropical parasite Trypanosoma cruzi. This assay protocol is for an initial exploratory first round of benzimidazole-based inhibitors. Cruzain was assayed by the use of fluorogenic coumarin-based substrate Z-FR-AMC: proteolytic cleavage releases AMC, whose fluorescence is measured at 360 nm excitation and 450 nm emission. Purified cruzain was supplied by the labs of Prof. James McKerrow and Brian Shoichet, UC San Francisco. This assay had 0.01% Triton X-100 concentration.\nSee following references for additional details:\nAssay Provider: Shoichet, Brian; University of California, San Fancisco\nScreening Center PI: Austin, C.P.\nScreening Center: NIH Chemical Genomics Center [NCGC]\nBuffer: 100 mM Sodium Acetate, pH 5.5, 5 mM DTT, Triton X-100 concentration: 0.01%.\nBuffer in columns 3 and 4 as negative control (no enzyme).\nSubstrate solution: 2 uM final concentration of Z-FR-AMC (catalog number I-1160, Bachem) dispensed throughout the plate.\nEnzyme: 1.5 nM Cruzain final concentration in columns 1, 2, 5-48. Column 1 is neutral (100% activity). Column 2 contained titration of covalent inhibitor K11777, starting concentration 1 mM, then 1:2 dilution in duplicate).\nThree uL of enzyme or buffer were dispensed to 1536-well Greiner black solid bottom plates. Compounds and controls (23 nL) were transferred via Kalypsys PinTool. The plates were incubated for 15 min at room temperature, and then 1 uL of substrate solution was added to start the reaction. The plates were immediately transferred to and read 4 times every 30 seconds for 2 min on ViewLux High-throughput CCD imager (Perkin-Elmer) using 360 nm excitation and 450 nm emission fluorescence protocol. The fluorescence intensity difference between the third and the first time points (time lapse of 60 seconds) was used to compute reaction progress."}
{"smiles": "Cc1ccc(C)c(OCCn2c(CCNC(=O)COc3ccc(F)cc3)nc3ccccc32)c1", "Potency": "9.13 µM (active)"}
{"smiles": "O=C(COc1ccccc1Br)NCCc1nc2ccccc2[nH]1", "Potency": "3.63 µM (active)"}
{"smiles": "CC(C)(C)OC(=O)Cc1nnc(-c2nc3ccccc3[nH]2)o1", "Potency": "inactive"}
{"smiles": "O=C(NCc1nnc(-c2nc3ccccc3[nH]2)o1)C1CCCCC1", "Potency": "inactive"}
{"smiles": "CC(C)(C)OC(=O)NCC(=O)NNC(=O)c1nc2ccccc2[nH]1", "Potency": "inactive"}
{"smiles": "CC(C)(C)OC(=O)NCc1nnc(-c2nc3ccccc3[nH]2)o1", "Potency": "inactive"}
{"smiles": "O=C(NNC(=O)c1nc2ccccc2[nH]1)OCc1ccccc1", "Potency": "inactive"}
{"smiles": "O=C(NCCc1nc2ccccc2n1CCO)C1CCCCC1", "Potency": "6.46 µM (active)"}
{"smiles": "Cc1ccc(C)c(OCCn2c(CCNC(=O)C3CCCCC3)nc3ccccc32)c1", "Potency": "1.62 µM (active)"}
{"smiles": "O=C(COc1ccc(F)cc1)NCCc1nc2ccccc2[nH]1", "Potency": "4.08 µM (active)"}
{"smiles": "O=C(Cc1nnc(-c2nc3ccccc3[nH]2)o1)Nc1cc(C(F)(F)F)ccc1Cl", "Potency": "inactive"}
